Screens deposited in PubChem by several laboratories.
A selection: hits, their analogues and other compounds. The true share with any hit is near 27%.
CYP2C19 inh: blockers of cytochrome P450 2C19 activity – biochemical, luminescence, ADME assay, primary screen | P33261 | CYP2C19 Supersomes, luciferin-H EGE luminescence, 30 min | inhibition, % at 5 µM | actives 21% (n = 96,000);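 active = CYP2C19 inhibition above a set limit at 5 µM in the primary screen, cut at about 50% in these data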
CYP2C9 inh: blockers of cytochrome P450 2C9 activity – biochemical, luminescence, ADME assay, primary screen | inhibition, % at 5 µM | P11712 | CYP2C9 Supersomes, luciferin-H conversion | actives 20% (n = 96,000);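 active = blocking of liver enzyme CYP2C9 beyond about 50% at 5 µM, limit read from the data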
CYP2C9 activ: human CYP2C9 activators, primary screen, biochemical, luminescence; AID 1024, 2008; Cytochrome P450 2C9 (Homo sapiens), P11712; activation factor at 5 µM; recombinant CYP2C9, luciferin-H conversion; hits give high values; factor 1 = untreated enzyme, 0 = blocked; actives 1.4% (n = 96,000);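 active = activation factor of 2 or more for CYP2C9 at a 5 µM dose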
CYP2C19 act: human CYP2C19 activators, primary screen, biochemical, luminescence | Cytochrome P450 2C19 (Homo sapiens), P33261 | recombinant CYP2C19, luciferin-H EGE luminescence; hits give high values; 0 = fully inhibited enzyme, 1 = untreated enzyme | activation factor at 5 µM | 96,000 tested, under 10 active | AID 1025, 2008;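 active = activation factor of at least 2 at 5 µM in the primary screen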
sEH activator: soluble epoxide hydrolase activators, primary screen, biochemical, human sEH. purified human sEH enzymatic activity, activator screen. activation, % at 2 µM. actives 0.04% (n = 91,000). AID 717, 2007; in the data active = activation above about 37%
Target sequence (P34913 whole entry, looked up): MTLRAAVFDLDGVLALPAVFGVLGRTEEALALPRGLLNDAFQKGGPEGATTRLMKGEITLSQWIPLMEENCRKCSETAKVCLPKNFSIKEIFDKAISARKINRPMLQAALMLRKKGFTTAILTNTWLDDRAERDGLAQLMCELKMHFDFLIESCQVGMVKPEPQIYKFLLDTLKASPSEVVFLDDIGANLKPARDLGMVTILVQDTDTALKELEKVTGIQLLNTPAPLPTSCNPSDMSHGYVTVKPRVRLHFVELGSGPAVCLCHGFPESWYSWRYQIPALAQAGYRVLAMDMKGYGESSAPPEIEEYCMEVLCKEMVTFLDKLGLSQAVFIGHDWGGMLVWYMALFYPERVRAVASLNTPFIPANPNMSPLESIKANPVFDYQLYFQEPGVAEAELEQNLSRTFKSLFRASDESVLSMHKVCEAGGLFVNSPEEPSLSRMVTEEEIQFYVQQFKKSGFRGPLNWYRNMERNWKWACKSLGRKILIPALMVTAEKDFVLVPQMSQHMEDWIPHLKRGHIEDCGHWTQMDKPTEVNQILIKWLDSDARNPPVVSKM
sEH inh: soluble epoxide hydrolase inhibitors, primary screen, biochemical, human sEH | inhibition, % at 2 µM | actives 0.34% (n = 91,000) | Bifunctional epoxide hydrolase 2 (Homo sapiens), P34913 | recombinant human sEH enzymatic activity assay; in the data active = inhibition above about 80%
Hits are given with their value; – = inactive; · = no result given.

SMILES	CYP2C19 inh	CYP2C9 inh	CYP2C9 activ	CYP2C19 act	sEH activator	sEH inh
CCOC(=O)c1c(OCC)[nH]c2ccc(O)cc12	–	–	–	–	–	–
COc1ccc2c(c1)C(=NN)c1cc(OC)ccc1-2	–	62	–	–	–	–
C=C(C)c1cccc(C(C)(C)NC(=O)N2CCCCC2CC)c1 (stereo not drawn)	51	89	–	–	–	–
CC1(C)CC(=O)C2=C(C1)Nc1ncnn1C2c1ccccn1 (stereo not drawn)	–	–	–	–	–	–
CCOC(=O)c1nc(N2CCN(C(=O)OCC)CC2)c2c3c(sc2n1)CCCC3	62	60	–	–	–	–
C=CCn1c(SCC(=O)NC(=O)NCc2ccco2)nc2sc(CC)cc2c1=O	–	71	–	–	·	·
CC(C)CC(C(=O)NC(=O)NCc1ccccc1)N1C(=O)c2ccccc2C1=O (stereo not drawn)	–	–	–	–	–	–
O=C(Nc1cccc(C(F)(F)F)c1)c1cccnc1N1CCN(c2ccccc2)CC1	58	–	–	–	–	–
C=C(C)COc1ccc(-c2ncncc2Oc2ccc(OC)cc2)c(O)c1	92.3	98.3	–	–	–	–
CCOC(=O)Cc1csc(NC(=O)CSc2nc3cccnc3n2CC)n1	–	–	–	–	–	–
CCc1ccccc1N(C(=O)CCC(=O)Nc1cc(C)on1)C(C(=O)NC1CCCC1)c1ccco1 (stereo not drawn)	75	58	–	–	·	·
CCn1c(SCC(=O)Nc2ccc(S(N)(=O)=O)cc2)nnc1-c1ccccc1OC	–	–	–	–	–	–
COC(=O)c1ccccc1NC(=O)CSc1n[nH]c(C)n1	·	·	·	·	–	–
COc1cccc(CNC(=O)Cc2c(C(=O)O)[nH]c3ccccc23)c1	–	52	–	–	–	–
c1ccc2[nH]c(CSc3nc4ccccc4s3)nc2c1	98	53	–	–	–	–
COc1cc(OC)c(C2SCCN2S(=O)(=O)c2ccc(F)cc2)cc1OC (stereo not drawn)	60	–	–	–	–	–
CCOCCCNC(=O)C1CCN(S(=O)(=O)N(CC(C)C)CC(C)C)CC1	–	–	–	–	·	·
c1cc(C(c2nnnn2C2CCCCC2)N2CCN3CCCC3C2)ccn1 (stereo not drawn)	·	·	·	·	–	–
COc1cccc(CNCCc2c[nH]c3ccccc23)c1OCc1ccc(F)cc1	–	–	–	–	–	–
Cc1cc(N2CCN(S(=O)(=O)c3ccc(Cl)cc3)CC2)c2ccccc2n1	82.4	–	–	–	–	–
Cc1ccccc1Nc1nc(N)nc(CSc2nnc3sc4ccccc4n23)n1	–	–	2.4	–	–	–
CNC(=O)C1CCCN1S(=O)(=O)c1ccc(OC)cc1 (stereo not drawn)	–	–	–	–	–	–
Cc1ccc2cc(C#N)c(SCC(=O)Nc3ccc4sc(C)nc4c3)nc2c1	–	–	–	–	–	–
CCOc1cc(C(=S)N2CCOCC2)ccc1OS(=O)(=O)c1ccc(NC(C)=O)cc1	71.2	61.2	–	–	–	–
COc1ccccc1CN(C(=O)c1ccco1)C(C(=O)NC1CCCC1)c1ccncc1 (stereo not drawn)	63	–	–	–	–	–
SMILES	CYP2C19 inh	CYP2C9 inh	CYP2C9 activ	CYP2C19 act	sEH activator	sEH inh
Cc1ccccc1CN1CCN(S(=O)(=O)c2ccc(F)cc2)CC1	·	·	·	·	–	–
O=C1CC(C2CCCO2)C(=O)N1Cc1ccccc1 (stereo not drawn)	–	–	–	–	–	–
O=C(CCSc1nnc(-c2ccncc2)o1)Nc1ccccc1Cl	87	61	–	–	–	–
CO/N=C/NC(=O)NOCc1ccc(Cl)cc1Cl	52	–	–	–	–	–
Cc1cc2cc(CN(Cc3nnnn3C3CCCCC3)CC3CCCO3)c(=O)[nH]c2cc1C (stereo not drawn)	69	–	–	–	–	–
O=C(Nc1ccc2nc3n(c(=O)c2c1)CCCCC3)c1ccccn1	–	53	–	–	·	·
O=C(c1cccc(C(F)(F)F)c1)N1CCC(O)(CS(=O)(=O)Cc2ccccc2)CC1	–	–	–	–	–	–
CC1Cc2ccccc2N1C(=O)Cn1cc([N+](=O)[O-])cn1 (stereo not drawn)	–	–	–	–	–	–
CCOc1ccc2nc(NC(=O)c3ccc(OC)c(S(=O)(=O)N4CCOCC4)c3)sc2c1	–	–	–	–	–	–
COc1ccc(Cl)cc1NC(=O)CN1CCC(n2nnc3cc(C)ccc32)CC1	94	–	–	–	–	–
COc1ccc(/C=N\NC(=O)/C(=C\Nc2nccc(C)n2)NC(=O)c2ccccc2)cc1	–	76	–	–	–	–
CCn1c(SCC(=O)Nc2nc3ccccc3s2)nnc1-c1ccc(OC)cc1	–	–	–	–	–	–
CSCCC(NC(N)=O)C(=O)NCc1ccc(Cl)cc1 (stereo not drawn)	–	–	–	–	–	–
Cc1nn(C)c(C)c1NC(=O)Nc1cccc(C(F)(F)F)c1	–	–	–	–	–	–
CCCCN1CC(O)=C(c2nc3ccccc3s2)C1=N	–	64	–	–	·	·
COc1ccc(NC(=O)C2CCCN2S(=O)(=O)c2ccc(F)cc2)cc1 (stereo not drawn)	64	93	–	–	–	–
O=c1[nH]c(NCc2ccco2)nnc1Cc1ccccc1Cl	–	–	2.5	–	–	–
CCNc1nc(NC(C)C)nc(N(C#N)CCOc2ccccc2)n1	60	–	–	–	–	–
CC(C)(C)C(=O)/C=C(\N)c1ccncc1	–	–	–	–	–	–
CCCCOC(=O)Nc1ccc(N2CCOCC2)cc1	·	·	·	·	–	–
CCN(CC)S(=O)(=O)c1ccc(NC(=O)CN(c2cccc(C)c2)S(C)(=O)=O)cc1	·	·	·	·	–	–
Cn1c(SCC(=O)c2cc3ccccc3o2)nnc1-c1ccccc1	84	68	–	–	–	–
CCc1nnc(NC(=O)CSc2nccn2-c2cccc(C)c2C)s1	–	53	–	–	–	–
O=C(CSc1nc(-c2ccccc2)cc(=O)[nH]1)NCc1ccc2c(c1)OCO2	–	96	–	–	·	·
COC(=O)c1ccc(NC(=O)c2ccc3c(c2)OCO3)cc1	–	–	–	–	–	–
